Screens as filed in PubChem BioAssay.
Rows were chosen to be rich in hits. Some 1.9% of all compounds tested hit in one or more screens of this group.
PTHR1 agonist: activates the human parathyroid hormone receptor PTHR1. HEK293 GP2 PTHR1 cells, GloSensor cAMP luminescence, 1 h. 0.075% of 410,000 active. AID 743266. Potency, µM (highest dose often 115 µM), without a hit: at the top dose activation, most hits filed as activators. Q03431; also: potency is read from the fitted curve at half-maximal effect; nearly all actives have a fitted effect of over 55% in size
Target sequence (Q03431 whole entry, looked up): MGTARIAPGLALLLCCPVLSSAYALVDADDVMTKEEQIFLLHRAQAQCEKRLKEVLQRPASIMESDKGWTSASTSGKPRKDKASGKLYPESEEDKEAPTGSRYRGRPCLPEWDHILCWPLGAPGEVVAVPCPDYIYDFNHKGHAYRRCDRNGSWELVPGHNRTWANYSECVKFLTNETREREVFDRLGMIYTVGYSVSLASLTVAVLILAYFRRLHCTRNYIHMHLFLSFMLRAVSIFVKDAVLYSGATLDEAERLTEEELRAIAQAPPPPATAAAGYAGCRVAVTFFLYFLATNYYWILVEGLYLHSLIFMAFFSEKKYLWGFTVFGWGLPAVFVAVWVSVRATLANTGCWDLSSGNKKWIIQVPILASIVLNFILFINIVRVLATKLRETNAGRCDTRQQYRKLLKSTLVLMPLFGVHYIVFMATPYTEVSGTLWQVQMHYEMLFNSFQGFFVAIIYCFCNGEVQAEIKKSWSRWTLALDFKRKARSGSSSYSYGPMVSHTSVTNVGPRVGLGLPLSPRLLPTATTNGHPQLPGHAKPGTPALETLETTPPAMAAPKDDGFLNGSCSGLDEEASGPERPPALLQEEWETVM
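HEK-293-derived GP2 cells expressing PTHR1 and a GloSensor cAMP reporter, 3,000/well, plated overnight, given luciferin plus IBMX (each 0.5 mM as added) for 1 h at 37 °C, then compound for 1 h at 37 °C. Luminescence was read after 15 min at room temperature.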
TDP-43 yeast inh: rescues yeast growth from TDP-43 toxicity; TDP-43 expressing yeast growth rescue, BacTiter-Glo, 24 h; Potency, µM (top dose mostly 46.1 µM), for inactives: at the top dose growth rescue (activation), usual class: activators; 1.8% of 410,000 active; also: potency is read from the fitted curve at half-maximal effect; % of control where 0% means no effect; nearly all actives have a fitted effect of over 50% in size
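Galactose-induced TDP-43 yeast, OD600=0.02, compound pinned; 24 hr, 30 deg C; BacTiter-Glo luminescence for growth. Inhibitors of TDP-43 toxicity read as activators.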
aSyn yeast inh: alpha-synuclein toxicity inhibition in yeast; Yeast expressing alpha-synuclein, growth rescue, BacTiter-Glo, 24 h; Potency, µM (highest dose often 46.1 µM), inactives show at the top dose growth rescue (activation), hits mostly activators; 0.14% of 370,000 active; AID 652106; also: potency is read from the fitted curve at half-maximal effect; % of control where 0% means no effect; nearly all actives have a fitted effect of over 65% in size
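Screening used galactose-induced yeast with toxic alpha-synuclein levels, exposed to compound for 24 hr at 30 deg C. Cell growth, read with BacTiter-Glo luminescence, gave the measured signal.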
Abeta rescue: A-beta toxicity reversal in yeast | yeast expressing A-beta42, growth rescue, OD600, 48 h; response scale: 0% DMSO, 100% iron-clioquinol control | Potency, µM (doses to about 46.1 µM), actives largely listed as activators | 0.063% of 410,000 active | AID 1347071; also: potency is read from the fitted curve at half-maximal effect; nearly all actives have a fitted effect of over 55% in size
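Yeast A-beta toxicity model in growth medium with pinned compounds, 48 h at 30 C; growth read as absorbance at 600 nm. Normalized to FeCl3/clioquinol equimolar mix (positive) and DMSO (negative).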
FUS yeast rescue: rescues growth of FUS-expressing yeast; S. cerevisiae FUS-expressing, growth rescue, OD600, 24 h; Potency, µM (doses to about 76.6 µM), usual class: activators; 0.24% of 390,000 active;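 also: potency is read from the fitted curve at half-maximal effect; plate controls were DMSO vehicle for no effect and reference control for full effect; nearly all actives have a fitted effect of over 55% in size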
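Cultures pregrown in 2.5% raffinose medium are shifted to minimal medium containing 2% galactose to express toxic FUS. Compounds are tested at several concentrations. After 24hr at 30C, growth is quantified at 600 nm absorbance.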
LDHA inh: inhibitors of human lactate dehydrogenase A; AID 1347041; 0.15% of 480,000 active; activity change, % (values are at about 110 or 230 µM); purified LDHA, NADH/diaphorase-resazurin fluorescence; hits give low values; in the data active = activity change below about -30%; inconclusive = mostly about -25% to -30%;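 also: plate controls were DMSO wells for no effect and wells without enzyme for full effect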
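Resorufin fluorescence (ex540/em590), read at 0 and 20 min after diaphorase/resazurin addition, reports the NADH left after a 5 min room-temperature reaction of 2 nM human LDH5 with 0.06 mM NADH and 0.2 mM pyruvate.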
An asterisk follows results filed as active; i = inactive; u = inconclusive; x = no result given; [ ] = dose if it differs, or a comment. Unless noted, calls follow the shape of the dose curve; as a rule, active = well fitted curve in the direction sought with a large enough effect; inconclusive = small, poorly fitted or top-dose-only effect, or another doubt; inactive = no such curve, though single readings can be large; an effect the other way counts as inactive or inconclusive.

SMILES | PTHR1 agonist | TDP-43 yeast inh | aSyn yeast inh | Abeta rescue | FUS yeast rescue | LDHA inh
CCCCOc1ccc(C(=O)Nc2cccc(C)n2)cc1 | -20% | 2.8µM* | -26% | i | x | -1
CC(C)c1ccc(C2c3[nH]c4ccccc4c3C[C@H]3C(=O)N(c4ccccc4C(=O)N4CCC[C@H]4C(=O)O)C(=O)N23)cc1 (stereo not given in full) | -1% | 13% | 7% | i | u | -5
COc1ccc(/C=C(\C#N)C(=O)Nc2ccccc2C(=O)O)cc1OC(=O)c1ccccc1Cl | x | x | x | x | x | 2
Cc1cc(NCc2ccccn2)n2nc(C)c(-c3ccc(Cl)cc3)c2n1 | -30% | 7.1µM* | 3% | i | i | -2
Cc1ccc(NC(=O)CN2c3ccc(S(N)(=O)=O)cc3CC2C)c(F)c1 (stereo not given) | x | x | x | x | x | -10
Cc1ccccc1-c1cc(C(=O)Nc2sc(C)c(C)c2C(N)=O)c2ccccc2n1 | -12% | 22µM* | -18% | i | i | -5
O=[N+]([O-])c1cccc(-c2n[nH]c(=S)n2-c2ccc(Br)cc2)c1 | 18% | -23%[0.397 µM] | 14% | i | i | -32*
COc1ccccc1CNC(=O)Cn1c(-c2cccs2)cc2cc(F)ccc21 | 50µM* | 19% | x | u | i | -2
COc1cccc(NC(=O)c2nc(SC)ncc2Cl)c1 | -12% | 2% | -15% | i | i | 0
O=C(Nc1nccs1)C1CCN(S(=O)(=O)c2ccc(F)cc2)CC1 | i | -6% | 4% | i | i | -1
COc1ccc(-c2ccc(CN3C(C(C)C)C(=O)N(Cc4cn(CC5CCCCC5)nn4)CCS3(=O)=O)cc2)cc1OC (stereo not given) | -6% | -8% | 16% | i | 25µM* | -1
COc1c(F)cccc1C1=CC(=O)C[C@H](c2ccc3c(c2)OCO3)C1 | -73% | 22µM* | 10% | i | i | 0
CC1(C)N=C(SCC(=O)Nc2ccc(Br)cc2)C(c2ccc(Br)cc2)=N1 | x | x | x | x | x | 7
COc1ccc(Nc2cc(C)nc(N3CCN(C(=O)Nc4cc(C)ccc4C)CC3)n2)cc1 | x | x | x | x | x | 8
CC(=O)c1cccc(Nc2ccc(Br)cc2)c1 | -12% | 14µM* | -13% | i | i | -2
Cc1cc(S(=O)(=O)Nc2noc3ccccc23)ccc1F | i | 11µM* | -22% | i | i | -4
COC(=O)c1ccc(C2/C(=C(\O)c3cccc(OC)c3)C(=O)C(=O)N2CCCn2ccnc2)cc1 (stereo not given) | x | x | x | x | x | 0
CCOC(=O)c1sc(CC(=O)Nc2ccc(C)cc2)nc1C | x | x | x | x | x | 11
Cc1ccc(NC(=O)CCc2ncc(-c3c(F)cccc3F)o2)c(O)c1 | x | x | x | x | x | 4
CC(C)c1cc(-c2cc(C(=O)NCc3ccccc3)on2)nc(NCC2CC2)n1 | -27% | 16µM* | u | i | i | 0
CCc1cc(-c2n[nH]c(=S)n2CC)cs1 | -16% | u | 2% | i | x | -3
Cc1nn(-c2ccccc2)c2c1N(CCCC(=O)NCc1ccccc1)C(=O)CS2 | i | u | x | i | i | -10
CCOC(=O)COc1ccc2c(=O)c(Oc3ccc(OC)cc3)c(C)oc2c1 | x | x | x | x | x | -6
CCN1C(=O)[C@@H]2[C@@H](c3ccc(-c4ccc(F)cc4)c(OC)c3)N3CCCC[C@@]3(C(=O)OC)[C@@H]2C1=O | i | u | -14% | i | u | -1
Cc1ccc(C)c(-c2nnc(NC(=O)COc3ccccc3)o2)c1 | -3% | 14µM* | 11µM* | i | i | -2
SMILES | PTHR1 agonist | TDP-43 yeast inh | aSyn yeast inh | Abeta rescue | FUS yeast rescue | LDHA inh
CN(c1ccccc1)c1ccc(/C=N/Nc2ccc(S(N)(=O)=O)cc2[N+](=O)[O-])cc1 | x | x | x | x | x | -1
Cc1ccc(NC(=O)CSc2nc3ccccc3o2)cc1 | x | x | x | x | x | -5
Cc1cc(O)c2c(C)c(CC(=O)N3CCN(C(=O)C4COc5ccccc5O4)CC3)c(=O)oc2c1 (stereo not given) | -43% | 4% | 1% | i | 28µM* | 1
Cc1cc(C=O)c(C)[nH]1 | x | x | x | x | x | 6
CCOCCCNC(=S)N1CCN(c2nc(-c3ccc(F)cc3)cs2)CC1 | -56% | 25µM* | 4% | u | i | 0
CCN(Cc1ccc(OC)c(F)c1)C(C)c1nnc(-c2ccc(F)cc2)o1 (stereo not given) | x | x | x | x | x | 4
CC1(C(=O)N2CCN(c3ccc([N+](=O)[O-])cc3)CC2)CC1(Cl)Cl (stereo not given) | -90% | 11µM* | -3% | i | i | -1
CC(Cl)C(=O)NC(C)C1CC2CCC1C2 (stereo not given) | x | x | x | x | x | 2
CCOc1cc(CNC(=O)Cn2c(-c3cccs3)cc3cc(F)ccc32)ccc1OC | -17% | 11% | x | i | i | -12
O=c1[nH]c2ccccc2c2nc3ccccn3c12 | -7%[57.5 µM] | 22µM* | u | i | i | 1
COc1ccc(N2CC(C(=O)N3CCN(c4cccc(C(F)(F)F)c4)CC3)CC2=O)cc1 (stereo not given) | x | x | x | x | x | 4
CN(C(=O)c1ccc2c(c1)N(Cc1ccccc1F)C(=O)c1ccccc1S2(=O)=O)C1CCCCC1 | -19% | -4% | x | i | 10µM* | 4
Cc1ccc(S(=O)(=O)Cc2noc(CCC(=O)NCc3ccc(Cl)cc3)n2)cc1 | x | x | x | x | x | 7
Cc1ccccc1CS(=O)(=O)c1nnc([C@H](CC(C)C)NC(=O)OC(C)(C)C)o1 | i | -63% | -29% | i | i | 8
Cc1oc(-c2ccccc2)nc1CN1C(=O)CSc2ccc(S(=O)(=O)N3CCCCCC3)cc21 | x | x | x | x | x | 8
Cn1ccc2cc(S(=O)(=O)N3CCC(C(=O)N4CCOCC4)CC3)ccc21 | x | x | x | x | x | -3
O=c1[nH]c2ccccc2c(O)c1-c1ccccc1 | i | 4% | 5% | i | i | -2
COCCn1c(C)cc(C(=O)CSc2nnc(-c3cccnc3)n2-c2ccccc2F)c1C | i | 11% | x | i | 20µM* | 0
Cc1ccc(CSc2nc(=O)c3c(C)cc(C)nc3n2C2CC2)cc1 | -10% | 3.2µM* | x | i | u | 1
CCN1CCN(C(=O)CS(=O)(=O)Cc2nc(-c3ccccc3C)oc2C)CC1 | -22% | -17% | -5% | i | i | -7
Cc1cccc(NC(=O)CN2C(=O)N/C(=C/c3cc(C)n(C(C)C)c3C)C2=O)c1 | 26%[57.5 µM] | -9% | 21% | i | 20µM* | 5
Cc1ccc(NC(=O)Nc2ncccc2C)cc1 | -28% | 27% | -9% | i | i | -4
CCN(Cc1ccccc1)C(=O)c1cc(-c2ccccc2)n[nH]1 | -48% | 18µM* | x | i | i | -4
CC1=NN(c2nc(C)cc(C)n2)C(=O)C1Cc1ccc(Cl)cc1 (stereo not given) | x | x | x | x | x | -36*
Cc1cccc(Oc2c(C=O)c3ccccc3n2C)c1 | i | 18µM* | -5% | i | i | -3
O=C(NNc1nc2ccc(Cl)cc2s1)c1cc(-c2cccs2)nc2ccccc12 | -38% | 4.5µM* | u | u | i | -6
